AmpC inh detg = AmpC beta-lactamase inhibition with detergent present; Potency, µM (top dose mostly 114 µM), most hits filed as inhibitors; P00811; AmpC hydrolysis of nitrocefin, absorbance 480 nm, 0.01% Triton; actives 0.041% (n = 370,000); also: nearly all actives have a fitted effect of over 25% in size
Target sequence (P00811 whole entry, looked up): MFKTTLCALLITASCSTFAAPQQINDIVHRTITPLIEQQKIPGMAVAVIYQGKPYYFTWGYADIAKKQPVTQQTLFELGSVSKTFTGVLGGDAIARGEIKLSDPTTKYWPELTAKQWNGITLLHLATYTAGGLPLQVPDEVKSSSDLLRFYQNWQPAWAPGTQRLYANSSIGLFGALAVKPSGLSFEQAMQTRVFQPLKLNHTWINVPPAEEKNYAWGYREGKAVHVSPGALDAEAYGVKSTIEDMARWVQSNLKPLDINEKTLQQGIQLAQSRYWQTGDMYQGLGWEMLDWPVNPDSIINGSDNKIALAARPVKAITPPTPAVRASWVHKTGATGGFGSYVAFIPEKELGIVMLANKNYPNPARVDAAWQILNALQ
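AmpC (5.3 nM in the dispensed reagent) in 20 mM phosphate pH 7.0 with 0.01% (detergent screen) or 0.0001% Triton X-100 was preincubated with compounds for 15 min at room temperature. Nitrocefin was then added from an 800 uM solution, and hydrolysis was followed at 480 nm.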
SARS PLP yeast = inhibitors of SARS-CoV papain-like protease in yeast; S. cerevisiae expressing SARS-CoV PLpro, growth rescue; Potency, µM (titrated, usually from 32.9 µM), actives largely listed as activators; actives 0.19% (n = 330,000); AID 485353; calls by dose curve; also: nearly all actives have a fitted effect of over 55% in size
AMA1-RON2 inh = disrupts binding of P. falciparum AMA1 to RON2; AID 720542; AlphaScreen AMA1-biotinylated RON2 peptide binding; Potency, µM (doses to about 58.2 µM), hits mostly inhibitors; actives 0.2% (n = 360,000); also: nearly all actives have a fitted effect of over 45% in size
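AMA1 (3D7) with his tag at 25 nM final met compounds first, then biotinylated RON2 peptide at 25 nM; detection used donor plus acceptor beads, 10 µg/mL apiece, read by AlphaScreen after 30 min at room temperature.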
Cycloheximide cs = affects cycloheximide protein synthesis inhibition readout, counter-screen. cell reporter, cycloheximide protein synthesis inhibition counterscreen. max response, %. actives 12% (n = 300,000); in the data active = max response mostly above about 13%, no sharp cut-off; inactive = mostly below about 14%; also: read at 38.3 µM for the half of the compounds with a filed dose
Shiga inhibitor = blocks Shiga toxin action in Vero cells. Vero cells, Shiga toxin protein synthesis inhibition reporter. inhibition, % at 38.7 µM. actives 9.2% (n = 290,000). AID 2315; in the data active = inhibition mostly above about 28%, no sharp cut-off; inactive = mostly below about 43%
AmpC no deterg = blocks E. coli AmpC beta-lactamase in detergent-free assay | P00811 | AmpC nitrocefin hydrolysis, absorbance 480 nm, 0.0001% Triton | Potency, µM (highest dose often 57.1 µM), hits mostly inhibitors | actives 0.52% (n = 330,000) | AID 485341; also: nearly all actives have a fitted effect of over 20% in size
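AmpC (5.3 nM in the dispensed reagent) in 20 mM phosphate pH 7.0 with 0.01% (detergent screen) or 0.0001% Triton X-100 was preincubated with compounds for 15 min at room temperature. Nitrocefin was then added from an 800 uM solution, and hydrolysis was followed at 480 nm.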
Each line names hits and unclear results; the compound was inactive in the other large screens. This is one part of a sample in which hits are shown more often than they occur. Unless noted, calls follow the shape of the dose curve; as a rule, active = well fitted curve in the direction sought with a large enough effect; inconclusive = small, poorly fitted or top-dose-only effect, or another doubt; inactive = no such curve, though single readings can be large; an effect the other way counts as inactive or inconclusive.

Cc1ccc(NC(=O)c2cccc(S(C)(=O)=O)c2)cc1	Cycloheximide cs 33, Shiga inhibitor 97
O=C(CSc1ccc(Cl)cc1)N1CCCC1	Cycloheximide cs 46
Cc1ccsc1C1NC(=O)c2c(sc3c2CCCC3)N1 (centres undefined)	Cycloheximide cs 28, Shiga inhibitor active
CCOC(=O)c1nn(-c2ccccc2F)c2nc(-c3ccco3)c(C#N)c(=O)n12	AmpC inh detg inconclusive
O=C(O)c1ccc(N/N=C/c2ccc(-c3cc(Cl)ccc3Cl)o2)cc1	Cycloheximide cs 81, Shiga inhibitor 112
O=C(CSCCO)Nc1cccc2ccccc12	none
COc1ccccc1-n1cnc2cc(NS(=O)(=O)c3ccc(Br)cc3)ccc21	none
COc1cccc(OC)c1C(=O)Nc1cccc(-c2cn3ccsc3n2)c1	none (no result: SARS PLP yeast, AMA1-RON2 inh, Cycloheximide cs, Shiga inhibitor, AmpC no deterg)
COc1ccc(/C=N/NC(=O)c2cc(-c3ccccc3OC(C)C)nc3ccccc23)cc1CN1CCOCC1	none
O=C1C(c2cc(=O)c3ccccc3[nH]2)=C(O)c2ccccc21	Cycloheximide cs 41.9, Shiga inhibitor 136.7
Nc1nc(/C=C/c2ccc(F)cc2)nc(-c2ccccc2O)n1	none
O=C(Cn1cc(C(=O)C2CC2)c2ccccc21)NCC1CCCO1 (centres undefined)	none
NS(=O)(=O)c1ccc(-c2ccc(/C=N/NC(=O)c3ccc([N+](=O)[O-])cc3)o2)cc1	none
O=C(NCCc1ccc(S(=O)(=O)N2CCCC2)cc1)c1cccs1	none
Cc1occc1C(=O)Nc1ccc(S(=O)(=O)N2CCCC2)cc1	Shiga inhibitor 29
Cc1nc2c3cnn(-c4ccc(C)c(C)c4)c3ncn2n1	AmpC inh detg inconclusive, Cycloheximide cs 29, Shiga inhibitor 70
O=C(Nc1nncs1)c1ccc2c(c1)OCO2	Cycloheximide cs 22, Shiga inhibitor 55
Cc1cc2c(cc1C)CN(c1ccccc1)C2	Cycloheximide cs 48, Shiga inhibitor 66
COc1ccc(OCCNC(=O)/C=C/c2ccccc2)cc1	none
COc1ccc(CNC(=O)C(c2ccncc2)N(C(=O)Cc2cccs2)c2cccnc2)cc1 (centres undefined)	none
CCOC(=O)c1cccc(NC(=O)C(CC(C)C)N2Cc3ccccc3C2=O)c1 (centres undefined)	none (no result: SARS PLP yeast, AMA1-RON2 inh, Cycloheximide cs, Shiga inhibitor, AmpC no deterg)
Cn1c(Br)nc2c1c(=O)n(CC(O)COc1ccccc1)c(=O)n2C (centres undefined)	none
O=C(NNC(=O)C1CC=CCC1)c1ccccc1O (centres undefined)	Cycloheximide cs 18
COc1ccc(OC)c(Cc2nnc(CCC(=O)NC(C3CC3)C3CC3)o2)c1	none
Cc1cc(N2Cc3ccccc3C2)ccc1C=O	Cycloheximide cs 19, Shiga inhibitor 70
Cc1ccc(CNC(=O)Nc2cccs2)cc1	Cycloheximide cs 50.1, Shiga inhibitor 51.2
COc1ccc(N/C=C/C(=O)c2sc(-c3ccccc3)nc2C)cc1	none
COc1ccc(-n2c(CNC(=O)c3cc(OC)c(OC)c(OC)c3)n[nH]c2=S)cc1	none
CCCC(CCC)C(=O)Nc1cc(-c2cn3cccnc3n2)ccc1OC	none (no result: SARS PLP yeast, AMA1-RON2 inh, Cycloheximide cs, Shiga inhibitor, AmpC no deterg)
Cc1ccc(SCC(=O)Nc2ccc(N3CCN(C)CC3)c(F)c2)cc1	Cycloheximide cs 48, Shiga inhibitor 90
CN(CC(=O)NCCc1ccc(F)cc1)Cc1cccs1	Cycloheximide cs 28
CCCN1C(=O)SC(CC(=O)Nc2ccc(C)cc2)C1=O (centres undefined)	SARS PLP yeast 11µM
CCOc1ccc(C(=O)/C=C/c2ccccc2C(F)(F)F)cc1	Cycloheximide cs 21
Oc1ccc(NCc2cccc(OCc3ccc(F)cc3)c2)cc1	Cycloheximide cs 24.2, Shiga inhibitor 45.4
CCCN1CC(=O)N2Cc3[nH]c4ccccc4c3C[C@H]2C1=O	none
CCOC(=O)C(C)On1c(-c2ccccc2)nc2ccc([N+](=O)[O-])cc21 (centres undefined)	Cycloheximide cs 35, Shiga inhibitor 50
